Results as given in PubChem BioAssay (Tox21).
The source made the active and inactive calls. The call rests on the fitted dose curve; in most records, active means well fitted curve in the direction sought with a large enough effect in the repeat runs; inconclusive means weak or mixed curves; inactive means flat fitted curve, though single readings scatter.

Assay: qHTS assay to test for compound auto fluorescence at 460 nm (blue) in HepG2 cell free culture (AID 720685)
Settings: Cell-free culture medium, blue autofluorescence 405/460 nm; series mostly up to 91.3 µM; fluorescence, % of fluorescent control: at the top concentration
Summary of the method: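 Cell-free plates of MEM plus 10% FBS received 23 nL compound or DMSO vehicle; blue-channel (405/460 nm) intensity scored against triamterene as reference fluorophore.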
On the % scale 0 is the no-effect control and ±100 the full control effect.

SMILES	fluorescence, % of fluorescent control	Potency
CC(=O)CCc1ccc(O)cc1	0.0157% (inactive)	
NC(=O)c1ncn([C@@H]2O[C@H](CO)[C@@H](O)[C@H]2O)c1N	-0.0107% [at 46 µM] (inactive)	
c1ccc(SCCSc2ccccc2)cc1	-0.113% (inactive)	
CC(C)[N+](C)(C)CC(O)COc1cccc2ccccc12 (stereo unspecified)	0.019% [at 46 µM] (inactive)	
C=C(C)[C@H]1CC=C(C)CC1	-0.0822% (inactive)	
CSc1nc(NC2CC2)nc(NC(C)(C)C)n1	0.0216% (inactive)	
CC(O)CN(CCCN(C)C)CCCN(C)C (stereo unspecified)	0.0178% (inactive)	
COC[C@H](c1ccc(C(F)(F)F)cc1)N1CCN(C2(C)CCN(C(=O)c3c(C)ncnc3C)CC2)C[C@H]1C	0.026% [at 46 µM] (inactive)	
OCCN1C[C@H](O)[C@@H](O)[C@H](O)[C@H]1CO	-0.14% [at 46 µM] (inactive)	
[O-][N+](=Nc1ccccc1)c1ccccc1		inactive
O=[N+]([O-])c1ccc(Oc2ccc([N+](=O)[O-])cc2)cc1	-0.0011% [at 95.7 µM] (inactive)	
OCC(O)[C@@H](O)[C@H](O)[C@H](O)CO[C@H]1O[C@H](CO)[C@@H](O)[C@H](O)[C@H]1O (stereo partly specified)	0.0177% (inactive)	
CC(C)c1cccc(O)c1	0.0686% [at 95.7 µM] (inactive)	
CO		inactive
COc1cccc(Br)c1	0.0135% (inactive)	
CCc1cc(S(=O)(=O)O)c2cc(C(C)C)cccc1-2	-0.12% [at 46 µM] (inactive)	
O=C(O)C(O)[C@H](O)[C@@H](O)[C@H](O)[C@H](O)CO (stereo partly specified)	-0.0118% [at 95.7 µM] (inactive)	
CCCCCCCCC=O	-0.0215% (inactive)	

SMILES	fluorescence, % of fluorescent control	Potency
C=C(C)C(=O)NCCCN(C)C	0.406% (inactive)	
CC(C)(O)C(=O)c1ccc(OCCO)cc1	-0.0041% (inactive)	
N#CCN(CC#N)CCN(CC#N)CC#N	0.0673% (inactive)	
CC/C=C\CCCCO	0.0431% (inactive)	
COc1cccc(OC)c1	-0.165% (inactive)	
CCCCCCOC(=O)c1ccccc1O	0.0592% (inactive)	
CC(C)N1C(=O)c2ccccc2C1=O	-0.0125% (inactive)	
O=[N+]([O-])c1ccc(CCO)cc1	-0.0782% (inactive)	
COc1cc(O)cc(O)c1	0.318% [at 46 µM] (inactive)	
O=C(O)CCNC(=O)c1ccc(N=Nc2ccc(O)c(C(=O)O)c2)cc1	-0.387% [at 46 µM] (inactive)	
CC(C)c1cccc(C(C)C)c1N	0.177% (inactive)	
CO[Si](OC)(OC)OC	0.0032% (inactive)	
NS(=O)(=O)c1cc2c(cc1Cl)NC(CSCc1ccccc1)=NS2(=O)=O	-0.0404% [at 18.6 µM] (inactive)	
CCCCOCC(C)OCC(C)O (stereo unspecified)	0.0428% [at 95.7 µM] (inactive)	
Cc1ccccc1C(=O)O	-0.108% (inactive)	
CCCCCCCCCCCCCCCCCCOCC(O)CO (stereo unspecified)	-0.048% [at 46 µM] (inactive)	
C=CCOc1nc(OCC=C)nc(OCC=C)n1	-0.0253% (inactive)	
Cn1ccc2cc3c(cc21)CCN3C(=O)Nc1cccnc1	0.11% [at 46 µM] (inactive)	

Assay: qHTS assay to test for compound auto fluorescence at 535 nm (green) in HepG2 cell free culture (AID 720686)
Settings: Cell-free medium, green autofluorescence 485/535 nm; series mostly up to 91.3 µM; fluorescence, % of fluorescein control: at the top concentration

SMILES	fluorescence, % of fluorescein control	outcome
CC(=O)CCc1ccc(O)cc1	-0.062% (inactive)	
NC(=O)c1ncn([C@@H]2O[C@H](CO)[C@@H](O)[C@H]2O)c1N	-0.0085% [at 46 µM] (inactive)	
c1ccc(SCCSc2ccccc2)cc1	0.0217% (inactive)	
CC(C)[N+](C)(C)CC(O)COc1cccc2ccccc12 (stereo unspecified)	-0.0348% [at 46 µM] (inactive)	
C=C(C)[C@H]1CC=C(C)CC1	0.0354% (inactive)	
CSc1nc(NC2CC2)nc(NC(C)(C)C)n1	0.0141% (inactive)	
CC(O)CN(CCCN(C)C)CCCN(C)C (stereo unspecified)	0.0234% (inactive)	
COC[C@H](c1ccc(C(F)(F)F)cc1)N1CCN(C2(C)CCN(C(=O)c3c(C)ncnc3C)CC2)C[C@H]1C	-0.0048% [at 46 µM] (inactive)	
OCCN1C[C@H](O)[C@@H](O)[C@H](O)[C@H]1CO	0.106% [at 46 µM] (inactive)	
[O-][N+](=Nc1ccccc1)c1ccccc1		inactive
O=[N+]([O-])c1ccc(Oc2ccc([N+](=O)[O-])cc2)cc1	-0.0936% [at 95.7 µM] (inactive)	
OCC(O)[C@@H](O)[C@H](O)[C@H](O)CO[C@H]1O[C@H](CO)[C@@H](O)[C@H](O)[C@H]1O (stereo partly specified)	-0.0799% (inactive)	
CC(C)c1cccc(O)c1	-0.186% [at 95.7 µM] (inactive)	
CO		inactive
COc1cccc(Br)c1	0.007% (inactive)	
CCc1cc(S(=O)(=O)O)c2cc(C(C)C)cccc1-2	-0.287% [at 46 µM] (inactive)	
O=C(O)C(O)[C@H](O)[C@@H](O)[C@H](O)[C@H](O)CO (stereo partly specified)	-0.156% [at 95.7 µM] (inactive)	
CCCCCCCCC=O	0.0173% (inactive)	

SMILES	fluorescence, % of fluorescein control	outcome
C=C(C)C(=O)NCCCN(C)C	0.0726% (inactive)	
CC(C)(O)C(=O)c1ccc(OCCO)cc1	-0.0073% (inactive)	
N#CCN(CC#N)CCN(CC#N)CC#N	-0.137% (inactive)	
CC/C=C\CCCCO	-0.122% (inactive)	
COc1cccc(OC)c1	-0.0932% (inactive)	
CCCCCCOC(=O)c1ccccc1O	0.114% (inactive)	
CC(C)N1C(=O)c2ccccc2C1=O	0.0429% (inactive)	
O=[N+]([O-])c1ccc(CCO)cc1	-0.0393% (inactive)	
COc1cc(O)cc(O)c1	0.114% [at 46 µM] (inactive)	
O=C(O)CCNC(=O)c1ccc(N=Nc2ccc(O)c(C(=O)O)c2)cc1	-0.14% [at 46 µM] (inactive)	
CC(C)c1cccc(C(C)C)c1N	3e-05% (inactive)	
CO[Si](OC)(OC)OC	-0.044% (inactive)	
NS(=O)(=O)c1cc2c(cc1Cl)NC(CSCc1ccccc1)=NS2(=O)=O	-0.0451% [at 18.6 µM] (inactive)	
CCCCOCC(C)OCC(C)O (stereo unspecified)	-0.0576% [at 95.7 µM] (inactive)	
Cc1ccccc1C(=O)O	-0.129% (inactive)	
CCCCCCCCCCCCCCCCCCOCC(O)CO (stereo unspecified)	-0.085% [at 46 µM] (inactive)	
C=CCOc1nc(OCC=C)nc(OCC=C)n1	0.0048% (inactive)	
Cn1ccc2cc3c(cc21)CCN3C(=O)Nc1cccnc1	0.0837% [at 46 µM] (inactive)	

Assay: qHTS assay to test for compound auto fluorescence at 460 nm (blue) in HepG2 cells (AID 720687)
Settings: autofluorescence 405/460 nm, 1 h; series mostly up to 91.3 µM; fluorescence, % of fluorescent control: at the top concentration
Summary of the method: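 Blue-channel autofluorescence (Ex/Em 405/460 nm, triamterene-equivalent) was measured after 1 hr compound exposure at 37 C, 5% CO2. Cells were HepG2, plated overnight at 37 C in MEM plus 10% FBS.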

SMILES	fluorescence, % of fluorescent control	Potency
CC(=O)CCc1ccc(O)cc1	0.0639% (inactive)	
NC(=O)c1ncn([C@@H]2O[C@H](CO)[C@@H](O)[C@H]2O)c1N	-0.0675% [at 46 µM] (inactive)	
c1ccc(SCCSc2ccccc2)cc1	0.0027% (inactive)	
CC(C)[N+](C)(C)CC(O)COc1cccc2ccccc12 (stereo unspecified)	0.04% [at 46 µM] (inactive)	
C=C(C)[C@H]1CC=C(C)CC1	-0.0035% (inactive)	
CSc1nc(NC2CC2)nc(NC(C)(C)C)n1	-0.0984% (inactive)	
CC(O)CN(CCCN(C)C)CCCN(C)C (stereo unspecified)	0.03% (inactive)	
COC[C@H](c1ccc(C(F)(F)F)cc1)N1CCN(C2(C)CCN(C(=O)c3c(C)ncnc3C)CC2)C[C@H]1C	-0.0049% [at 46 µM] (inactive)	
OCCN1C[C@H](O)[C@@H](O)[C@H](O)[C@H]1CO	-0.0709% [at 46 µM] (inactive)	
[O-][N+](=Nc1ccccc1)c1ccccc1		inactive
OCC(O)[C@@H](O)[C@H](O)[C@H](O)CO[C@H]1O[C@H](CO)[C@@H](O)[C@H](O)[C@H]1O (stereo partly specified)	-0.0194% (inactive)	
CC(C)c1cccc(O)c1	-0.0178% [at 95.7 µM] (inactive)	
CO		inactive
COc1cccc(Br)c1	-0.0016% (inactive)	
CCc1cc(S(=O)(=O)O)c2cc(C(C)C)cccc1-2	-0.147% [at 46 µM] (inactive)	
O=C(O)C(O)[C@H](O)[C@@H](O)[C@H](O)[C@H](O)CO (stereo partly specified)	0.0154% [at 95.7 µM] (inactive)	
CCCCCCCCC=O	-0.0789% (inactive)	
C=C(C)C(=O)NCCCN(C)C	0.107% (inactive)	
CC(C)(O)C(=O)c1ccc(OCCO)cc1	0.0202% (inactive)	
COc1cccc(OC)c1	-0.197% (inactive)	
CCCCCCOC(=O)c1ccccc1O	0.0829% (inactive)	
CC(C)N1C(=O)c2ccccc2C1=O	-0.0156% (inactive)	
O=[N+]([O-])c1ccc(CCO)cc1	0.0286% (inactive)	
COc1cc(O)cc(O)c1	0.192% [at 46 µM] (inactive)	
CC(C)c1cccc(C(C)C)c1N	-0.0993% (inactive)	
CO[Si](OC)(OC)OC	0.057% (inactive)	
Cc1ccccc1C(=O)O	-0.0006% (inactive)	
CCCCCCCCCCCCCCCCCCOCC(O)CO (stereo unspecified)	-0.0001% [at 46 µM] (inactive)	
C=CCOc1nc(OCC=C)nc(OCC=C)n1	0.0084% (inactive)	
